Bioassay records from PubChem.
A selection: hits, their analogues and other compounds. The true share with any hit is near 21%.
HCMV antiviral: qHTS Assay for inhibitors of the human cytomegalovirus (HCMV) | activity change, negative = inhibition, % at 57.5 µM | HFF cells, HCMV-luciferase reporter, 72 h; stronger effect = lower value | 410,000 tested, 4.5% active; in the data active = activity change below about -60%; inconclusive = no clear call, values can overlap the other calls; inactive = above about -39%; note: % is set by controls: 0 for no effect and ±100 for the full control effect
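Luciferase read-out from HCMV-luciferase-infected HFFs (MOI 1 PFU/cell) 72 h post infection at 37C; compounds added after 16 h cell attachment; activity normalized between buffer-only basal and Salinomycin (10uM) inhibitor controls.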
CHX counter: Cycloheximide Counterscreen for Small Molecule Inhibitors of Shiga Toxin; cell reporter, cycloheximide protein synthesis inhibition counterscreen; max response, %; 300,000 tested, 12% active; AID 2314, 2010; in the data active = max response mostly above about 13%, no sharp cut-off; inactive = mostly below about 14%; note: read at 38.3 µM for the half of the compounds with a filed dose; 0% is about no effect
HCV inhibitor: qHTS Assay for Inhibitors of Hepatitis C Virus (HCV). Huh7.5.1 HCVcc-Cre infection, luciferase reporter, 44 h. Potency, µM (highest dose often 41.8 µM), for the others: at the highest dose activity change, negative = inhibition, hits mostly inhibitors. 340,000 tested, 3.4% active. AID 651820, 2012; note: potency is the fitted concentration of half-maximal effect; % is set by controls: 0 for no effect and ±100 for the full control effect
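Antiviral activity was scored by luciferase reporter output from cells infected with HCVcc-Cre (~0.5 moi) in presence of compound, 44 h infection period, cells seeded 1,000/well 4 h prior.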
Pf growth 48h: Primary qHTS for delayed death inhibitors of the malarial parasite plastid, 48 hour incubation | Potency, µM (series often up to 28.7 µM), for the others: top-dose activity change, negative = inhibition, hits mostly inhibitors | 310,000 tested, 5.9% active | P. falciparum luciferase growth in erythrocytes, 48 h; note: potency is the fitted concentration of half-maximal effect; % is set by controls: 0 for no effect and ±100 for the full control effect
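Erythrocytes infected with P. falciparum carrying an integrated firefly luciferase reporter (2% hematocrit, 0.1% parasitemia final) were exposed to compounds in RPMI 1640 with 0.5% Albumax at 37 C, 5% CO2. Growth inhibition was scored as reduced luminescence.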
Pf growth 96h: Primary qHTS for delayed death inhibitors of the malarial parasite plastid, 96 hour incubation; AID 504834, 2011; 320,000 tested, 6.9% active; P. falciparum luciferase reporter growth, 96 h; Potency, µM (titrated, usually from 28.7 µM), inactives show at the highest dose activity change, negative = inhibition, usual class: inhibitors; note: potency is the fitted concentration of half-maximal effect; % is set by controls: 0 for no effect and ±100 for the full control effect
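P. falciparum expressing integrated firefly luciferase, in erythrocytes at 2% hematocrit, 0.05% parasitemia, incubated with compounds 96 h at 37 C, 5% CO2. Growth inhibition read as loss of luminescence; two-generation exposure targets delayed-death apicoplast inhibitors.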
Shiga inhibitor: A qHTS for Small Molecule Inhibitors of Shiga Toxin; Vero cells, Shiga toxin protein synthesis inhibition reporter; inhibition, % at 38.7 µM; 290,000 tested, 9.2% active; AID 2315, 2010; in the data active = inhibition mostly above about 28%, no sharp cut-off; inactive = mostly below about 43%; note: 0% is about no effect
Active calls of the source: *; ! = not confirmed by another sample; [ ] = remark or other dose. Unless noted, calls come from the whole dose curve; as a rule, active = well fitted inhibition curve with a large enough effect; inconclusive = small, poorly fitted or top-dose-only effect, or another doubt; inactive = no such curve, though single readings can be large or run the other way.

`CCN1C(=NCCOC)N[C@@H](CCc2ccccc2)[C@H](C(=O)OC)[C@H]1C` gave HCMV antiviral -7, CHX counter -5, HCV inhibitor 0%, Pf growth 48h 1%, Pf growth 96h 17µM*! and Shiga inhibitor 2.
For O=C(Nc1cc(-c2ccccc2)[nH]n1)c1ccccc1 the results were HCMV antiviral -14, CHX counter 34*, HCV inhibitor -26%, Pf growth 48h 61%, Pf growth 96h 23% and Shiga inhibitor 79*.
CC(=O)c1ccc(N2C(=NC(=O)C3CCCO3)SC3CS(=O)(=O)CC32)cc1 (centres undefined) was read as HCMV antiviral -1, CHX counter -2, HCV inhibitor 5%, Pf growth 48h -2%, Pf growth 96h 2% and Shiga inhibitor -8.
Screening COc1cc2c(cc1OC)C(c1ccccc1)N(S(C)(=O)=O)CC2 (centres undefined) returned HCMV antiviral -21, CHX counter 1, HCV inhibitor 20%, Pf growth 48h -7%, Pf growth 96h inconclusive and Shiga inhibitor -9.
COc1ccc(-n2c(CC3C(=O)N(C)c4ccc(C)cc43)nc3ccccc3c2=O)cc1 (centres undefined) was read as HCMV antiviral 15.
Screening CC(C)Cc1ccc(CN2CCCC(NC(=O)c3ccoc3)C2)cc1 (centres undefined) returned HCMV antiviral -33, CHX counter 2, HCV inhibitor inconclusive, Pf growth 48h 10µM*, Pf growth 96h 64% and Shiga inhibitor 32.
For O=C(c1cc2cc(F)ccc2[nH]1)N1CCN(Cc2ccc3c(c2)OCO3)CC1 the results were HCMV antiviral 0, CHX counter -3, HCV inhibitor inconclusive, Pf growth 48h inconclusive, Pf growth 96h inconclusive and Shiga inhibitor -7.
`Cc1ccc(CCc2nnc(SCC(=O)Nc3ccccc3Cl)n2-c2ccccc2)o1` gave HCMV antiviral -34, CHX counter -3, HCV inhibitor -24%, Pf growth 48h -9%, Pf growth 96h -24% and Shiga inhibitor -14.
`Cc1cc(C)cc(C(=O)N2CC(C)SC2=Nc2cccc(S(=O)(=O)N(C)C)c2)c1` (centres undefined) gave HCMV antiviral inconclusive, CHX counter -2, HCV inhibitor inconclusive, Pf growth 48h 13µM*, Pf growth 96h inconclusive and Shiga inhibitor -12.
Cc1ccc(NC(=O)C(=O)NN)cc1 was read as HCMV antiviral 0, CHX counter -1, HCV inhibitor 16%, Pf growth 48h 35%, Pf growth 96h 9% and Shiga inhibitor -3.
C=CCNC(=O)c1ccccc1NC(=O)COc1ccccc1 was read as HCMV antiviral -15, CHX counter 18, HCV inhibitor -18%, Pf growth 48h 64%, Pf growth 96h -14% and Shiga inhibitor 34.
Screening O=C(c1cc2nc(-c3cccs3)cc(C(F)(F)Cl)n2n1)N1CCCc2ccccc21 returned HCMV antiviral -87*, CHX counter 14, HCV inhibitor 7.1µM*, Pf growth 48h inconclusive, Pf growth 96h inconclusive and Shiga inhibitor 47.
For CN(C)c1ccc(N=Nc2ccccc2Br)cc1 the results were HCMV antiviral 25, CHX counter 38*, HCV inhibitor inconclusive, Pf growth 48h 98%, Pf growth 96h 441% and Shiga inhibitor 37*.
Screening O=C(NCC(=O)N(Cc1ccccc1)C(C(=O)NCC1CCCO1)c1ccccc1)c1ccco1 (centres undefined) returned HCMV antiviral -22, CHX counter -4, HCV inhibitor 12%, Pf growth 48h 25%, Pf growth 96h 11% and Shiga inhibitor 10.
O=C(c1cc(COc2ccc(F)cc2F)on1)N1CCSCC1 was read as HCMV antiviral 10, CHX counter 58*, HCV inhibitor 1%, Pf growth 48h 91%, Pf growth 96h -8% and Shiga inhibitor 85*.
Screening COc1ccc(N2CCN(C(c3cc(OC)ccc3OC)c3nnnn3Cc3ccco3)CC2)cc1 (centres undefined) returned HCMV antiviral -33, CHX counter -2, HCV inhibitor 12%, Pf growth 48h 13µM*, Pf growth 96h inconclusive and Shiga inhibitor -3.
`COc1cccc(CNC(=O)C2CCN(S(=O)(=O)N3CCC(C)CC3)CC2)c1` gave HCMV antiviral inconclusive, CHX counter -2, HCV inhibitor inconclusive, Pf growth 48h 22%, Pf growth 96h 13µM* and Shiga inhibitor -11.
For CC(=O)Nc1ccc(NC(=O)C2Cc3c(-c4ccc5c(c4)OCO5)ccnc3O2)cc1 (centres undefined) the results were HCMV antiviral -14.
For Cc1cccc(NC(=O)CCNC(=O)c2ccccc2)c1 the results were HCMV antiviral 4, CHX counter -1, HCV inhibitor 0%, Pf growth 48h -12%, Pf growth 96h 15% and Shiga inhibitor -6.
`CC(C)N(C(=O)Cn1cc(SCC(=O)Nc2ccccc2C(F)(F)F)c2ccccc21)C(C)C` gave HCMV antiviral -13.
Screening Cc1cc(C(=O)C(=O)O)c(C)n1-c1ccc(Cl)cc1 returned HCMV antiviral -32, CHX counter -3, HCV inhibitor 8%, Pf growth 48h -2%, Pf growth 96h -5% and Shiga inhibitor -8.
`COC(=O)C1=C(c2ccc(F)cc2OCc2ccccc2)C[C@@H]2CC[C@H]1N2C(=O)NCCOc1ccccc1Cl` gave HCMV antiviral -16, HCV inhibitor inconclusive, Pf growth 48h 2.6µM* and Pf growth 96h inconclusive.
Screening CC1CN(S(=O)(=O)c2csc(C(=O)Nc3ccccc3)c2)CC(C)O1 (centres undefined) returned HCMV antiviral -60*, CHX counter -1, Pf growth 48h 0%, Pf growth 96h 33% and Shiga inhibitor 4.
CC(Oc1ccccc1)C(=O)NNC(=O)c1ccccn1 (centres undefined) was read as HCMV antiviral inconclusive, CHX counter 5, HCV inhibitor inconclusive, Pf growth 48h 9.3µM*, Pf growth 96h inconclusive and Shiga inhibitor 19.
For CCN(CC)C(C(=O)Nc1ccc(C(C)C)cc1)c1ccc2c(c1)OCO2 (centres undefined) the results were HCMV antiviral 29, CHX counter -5, HCV inhibitor inconclusive, Pf growth 48h 8.3µM*, Pf growth 96h 107% and Shiga inhibitor -20.
